Reference: PubChem BioAssay (NCI)
This is part of a sample that, as a whole, favours compounds with a hit. Of some 83,000 tested, about 20% had one in any assay.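 Growth was measured after 48 h exposure to one concentration of compound in 96-well plates. Values under 10 count as active.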 Values without a mark were called inactive. Active and inactive are the calls of the source.

Tested on: MDA-MB-435 melanoma
Assay: NCI-60 one-dose screen, 48 h (100 = growth as untreated, 0 = no growth, -100 = all killed)
Conditions: 10 µM unless noted

SMILES | growth
O=S(=O)(NCCCNc1cc(-c2cn(-c3ccccc3)nc2-c2cccc(O)c2)ccn1)c1ccc(Cl)cc1 | 16.4%
COc1ccc(-c2nc3sccn3c2-c2ccnc(NCCCNS(=O)(=O)c3ccc(C)cc3)n2)cc1 | 23.4%
O=C1c2ccccc2C(=O)c2c1oc1oc3c(c(=O)c21)c(=O)n(-c1ccccc1)c1ccccc31 | 87.8%
C#CCC1(c2ccc(F)c(F)c2)NS(=O)(=O)c2ccccc21 (centres undefined) | 107%
Cc1nc(Nc2cccnc2)sc1C(=O)/C=C/c1ccc(F)cc1 | 2.86% (active)
CCC#CC[C@H]1C/C=C2/C(=O)C=C[C@@H]2C/C=C\CCCC(=O)O1 | -0.679% (active)
CNC(=O)Cc1nc(-c2cccc(NS(=O)(=O)c3c(F)cccc3F)c2F)c(-c2ccnc(Nc3ccccc3)n2)s1 | 48.3%
CC(=O)Nc1ccc2c(c1)/C(=C\C=C/c1ccc([N+](C)(C)C)cc1)c1ccccc1-2 | 96%
COc1cc(OC)cc(-c2n[nH]nc2-c2ccc3c(c2)OCO3)c1 | -82.8% (active)
O=C1CCC/C=C\C[C@H]2C=CC(=O)/C2=C/C[C@H](C/C=C\CC(F)(F)F)O1 | -22.8% (active)
O=C(Nc1cccc(Cl)c1)c1cc([N+](=O)[O-])ccc1O | 60.4%
O=C1N=C(c2c(-c3[nH]c(=O)c4ccc(Br)cc4c3O)c(O)c3ccccc3c2O)C(=O)c2cc(Br)ccc21 | -63.4% (active)
COc1cc(-n2nc(C(=O)Nc3ccc(C(=O)O)cc3)nc2-c2ccccc2)cc(OC)c1OC | 113%
COc1ccc(OC)c(-c2ccc(-c3ccccc3N)c3[nH]c4ccccc4c23)c1 | 105%
COc1ccc(S(=O)(=O)Nc2cc(/C=C\c3cc(OC)c(OC)c(OC)c3)cc(OC)c2OC)cc1OC | -66.5% (active)
Cc1cc(NC(=O)COC(=O)c2sc3cc(F)ccc3c2Cl)no1 | 108%
Nc1c(C(=O)Nc2cccc(C(F)(F)F)c2)sc2nc3c(cc12)C(O)CCC3 (centres undefined) | -16.7% (active)
CC(=O)C1CCC(C)=CC1=O (centres undefined) | 103%
COc1ccc(-c2nc3sccn3c2-c2ccnc(NCCCNS(=O)(=O)c3ccc(F)cc3)n2)cc1 | 14.1%
COc1cc(-c2csc(NC(=O)Nc3ccc(Cl)cc3Cl)n2)cc(OC)c1OC | -7.76% (active)

SMILES | growth
CCSc1nnc(Nc2ccc(C(C)C)cc2)s1 | 86.7%
CCOC(=O)CC/C(C)=N\Nc1ccc([N+](=O)[O-])cc1 | 28.4%
Cc1ccc2c(c1)C(=O)C(c1c(-c3[nH]c(=O)c4ccc(C)cc4c3O)c(O)c3ccccc3c1O)=NC2=O | 30.7%
CN(C)CCCNC(=O)C(c1ccccc1)c1ccccc1 | 108%
COc1ccc(-c2nnc(COc3ccc(NC(=O)Nc4ccc(Cl)c(C(F)(F)F)c4)cc3F)o2)cc1 | 4.03% (active)
O=c1oc2cc(OS(=O)(=O)c3ccc(F)cc3)ccc2c2c1CCCCC2 | 78.5%
Nc1nc(-c2ccccc2)cs1 | 107%
COc1ccc(C(=O)/C=C/c2cccc([N+](=O)[O-])c2)c(OC)c1 | 15.2%
C=CCOc1cccc(/C=C/C(=O)c2sc(Nc3cccnc3)nc2C)c1 | 22.5%
Cc1cc(Nc2nc(C(=O)Nc3ccccc3)nc3ccccc23)n[nH]1 | 64.9%
CC1CCN(C(=O)CSc2nc3sc4c(c3c(=O)[nH]2)CCCC4)CC1 | 95.6%
COc1ccc(-c2nc(-c3nc4ccc(F)cc4[nH]3)cc3c2[nH]c2ccccc23)cc1 | 27.5%
CC/C=C\C[C@H](O)C/C=C1/C(=O)C(Cl)=C[C@@H]1C/C=C\CCCC(=O)O | 19.3%
O=c1[nH]c2ccccc2cc1-c1nnc(Cc2ccccc2)o1 | 52.9%
COc1ccc(C2CC(c3cccs3)=NN2c2ccc(S(=O)(=O)NC(=O)Nc3ccc(C)cc3)cc2)cc1 (centres undefined) | 61.9%
CCSc1nnc(NC(=O)COc2ccc(Cl)cc2C)s1 | 84%
COc1ccc(Cn2c(SC)nc(=O)n(Cc3ccc(Cl)cc3)c2=O)cc1 | 111%
O=C(Nc1ccc(Br)c(Cl)c1)c1cc(F)ccc1O | -11.3% (active)
O=C(CCl)NCCNc1nccc(Nc2ccc(S(=O)(=O)Nc3ccccn3)cc2)n1 | 7.62% (active)
